From PubChem BioAssay
LMP1 NFkB inh = Epstein-Barr LMP1 NF-kappaB reporter inhibition. inhibition, % at 12.5 µM. LMP1-induced NF-kappaB luciferase reporter cells, luminescence. 0.69% of 350,000 active; in the data active = inhibition above about 41%;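 also: 0% = neutral control wells and 100% = reference inhibitor control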
TROY NFkB inh = TROY signaling inhibition. Q293 LMP1-TROYcd NF-kB luciferase reporter, 4 h. inhibition, % at 10 µM. 0.98% of 360,000 active;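 active = compounds whose plate-normalised and pattern-corrected inhibition of the luciferase reporter signal at the single screening dose is 50% or more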
HSF-1 act = increases HSF-1 driven luciferase reporter signal | 1.7% of 300,000 active | NIH3T3-HGL HSF-1 luciferase reporter, MG132, 8 h; 100% = twice DMSO control signal | AID 504408 | activation, % at 9 µM;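 active = mean replicate activation of at least 50% with a set share of replicates each reaching 50%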;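 also: 0% = median of the neutral control wells and 100% = twice that signal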
HSF1 inhib = HSF1 inhibition | NIH3T3-HGL HSE-luciferase, MG132-induced, luminescence 8 h; hits give low values | AID 2098 | 0.77% of 300,000 active | activity change, negative = inhibition, % at 7.5 µM (by protocol);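 active = more than half of replicate wells show activity change below -50%, luminescence cut by over half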;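 also: luciferase reports HSF-1 transcriptional activity via heat shock element; 0% = median of DMSO wells and -100% = zero luminescence signal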
HSP90 refold inh = blocks HSP90-mediated luciferase refolding in reticulocyte lysate; Rabbit reticulocyte lysate, luciferase refolding luminescence, 3 h; inhibition, % at 5.6 µM; 0.91% of 290,000 active; AID 1789;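 active = inhibition above the screen-wide mean plus 3 SD, computed separately per campaign, cut at about 16% in these data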;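 also: 0% = DMSO wells and 100% = 60 µM geldanamycin wells; inhibitors lower the luminescence because luciferase stays unfolded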
TWEAK Fn14 block = inhibitors of TWEAK-Fn14 interaction signaling. TWEAK-stimulated Fn14 reporter cells, luciferase luminescence, 8 h. 2% of 360,000 active. inhibition, % at 10 µM; in the data active = inhibition above about 50%
HSP90 inh confirm = HSP90 inhibition, confirmation assay | inhibition, % at 5.9 µM | 64% of 2,300 active | shares compounds with HSP90 refold inh | rabbit reticulocyte lysate, luciferase refolding luminescence, 3 h | AID 1846; in the data active = inhibition above about 18%;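 also: 0% = vehicle wells and 100% = reference inhibitor wells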
luciferase ctr = blocks native firefly luciferase in HSP90 counter-screen; shares compounds with HSP90 refold inh; purified native firefly luciferase, luminescence; inhibition, % at 5.9 µM; 48% of 2,300 active; AID 1847;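 active = inhibition above the mean inhibition of all tested sample wells plus 3 SD, cut at about 10% in these data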;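 also: 0% = DMSO with luciferase and 100% = wells lacking luciferase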
Target sequence (P08659 whole entry, looked up): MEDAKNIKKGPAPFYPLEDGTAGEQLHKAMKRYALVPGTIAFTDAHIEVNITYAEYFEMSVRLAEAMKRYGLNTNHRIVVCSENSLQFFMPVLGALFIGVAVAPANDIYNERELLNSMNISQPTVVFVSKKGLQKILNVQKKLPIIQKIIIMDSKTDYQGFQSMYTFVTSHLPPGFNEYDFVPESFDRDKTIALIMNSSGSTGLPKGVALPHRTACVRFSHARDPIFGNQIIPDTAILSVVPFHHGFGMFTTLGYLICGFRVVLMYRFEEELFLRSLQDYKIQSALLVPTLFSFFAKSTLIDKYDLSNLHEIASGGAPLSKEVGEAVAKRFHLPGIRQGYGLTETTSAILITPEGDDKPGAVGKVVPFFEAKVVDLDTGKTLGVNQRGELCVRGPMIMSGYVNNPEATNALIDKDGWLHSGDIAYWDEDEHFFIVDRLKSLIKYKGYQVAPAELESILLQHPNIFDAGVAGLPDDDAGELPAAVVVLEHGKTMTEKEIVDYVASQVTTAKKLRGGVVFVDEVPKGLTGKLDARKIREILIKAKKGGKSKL
Numbers without * were called inactive; ? = inconclusive; · = no result given. Only some compounds are listed: those with a hit (about 4.7% of all), similar ones and a draw of the others.

SMILES	LMP1 NFkB inh	TROY NFkB inh	HSF-1 act	HSF1 inhib	HSP90 refold inh	TWEAK Fn14 block	HSP90 inh confirm	luciferase ctr
c1ccc2c(c1)[nH]c1c(NCC3CCCO3)ncnc12 (stereo not given)	10.6	19.6	-3.5	-6.4	32.4*	25.0	-7.1	-10.8
COc1ccc(C2=NN(c3ccc(C(=O)O)cc3)C(c3ccc(OC)c(OC)c3)C2)cc1 (stereo not given)	1.4	7.6	3.6	2.2	19.4*	-34.2	46.0*	38.4*
O=C(c1ccc(-c2nc3ccccc3s2)s1)N1CCOCC1	·	·	-56.1	-47.0	63.8*	·	84.8*	79.0*
O=C(NCc1cccnc1)c1cc(C2CCCCN2S(=O)(=O)c2cccc3cccnc23)on1 (stereo not given)	·	10.4	·	·	·	0.3	·	·
O=C1c2ccccc2C(=O)c2[nH]c(=O)[nH]c21	88.6*	53.8*	41.5	29.6	24.5*	45.1	19.1*	-9.6
COc1cc(N2Cc3ccccc3C2)ccc1C=O	0.9	-0.3	-33.5	-32.1	54.2*	28.8	40.0*	-6.6
COC(=O)c1ccccc1OCCCOc1ccc(C)cc1OC	·	·	-20.9	0.7	94.4*	·	100.1*	-10.2
Cc1cc(O)c(S(=O)(=O)c2ccccc2)c(C)c1NS(=O)(=O)c1ccccc1	-12.8	-30.1	0.3	4.5	18.5*	2.6	21.0*	-7.8
Cc1cc(C(=O)COC(=O)c2ccc3c(c2)OCO3)c(C)n1CC1CCCO1 (stereo not given)	-6.9	76.6*	-53.2	-45.8	28.9*	58.3*	48.9*	53.8*
CCCOc1ccc(C(=O)c2ccccc2C(=O)OC2CCOC2=O)cc1OCCC (stereo not given)	-2.9	-8.1	·	·	·	-17.2	·	·
CCN1CCN(c2nc(N(C)c3ccccc3)nc(N)c2[N+](=O)[O-])CC1	5.6	-58.5	3.4	-3.0	-2.3	9.2	·	·
O=[N+]([O-])c1ccccc1-c1ccc(/C=N/n2cnnc2)o1	9.3	2.5	5.7	3.3	-1.9	-3.4	·	·
COc1ccc(OC)c(NC(=O)Nc2nnc([C@H]3C[C@H](O)[C@@H](CO)O3)s2)c1	·	3.1	·	·	·	1.2	·	·
COc1ccc(N2C(=O)c3ccccc3NC23CCCC3)cc1	-0.9	-6.8	45.1	28.8	19.4*	12.5	2.2	-5.8
CC(C)(O)C1Cc2cc(/C=C/C(=O)O)c(O)cc2O1 (stereo not given)	-0.8	-40.2	-10.0	-1.0	27.5*	-14.2	5.5	-8.2
COCCNC(=O)C1CCCN(C(=O)c2ccc(C(F)(F)F)nc2C)CC1 (stereo not given)	·	6.3	·	·	·	0.6	·	·
Cc1ccc(NC(=O)Nc2cccs2)c(Cl)c1	-15.5	-9.2	-44.6	-38.0	2.0	18.4	·	·
O=C(NCC1CCCCC1)c1csc([C@@H]2O[C@H](CO)[C@H](O)[C@H](O)[C@H]2O)n1	·	9.8	·	·	·	-3.7	·	·
CN1OC[C@@H]2CN(C(=O)C(C)(C)C)[C@H](c3cccc(Oc4ccccc4)c3)C[C@@H]21	1.5	-9.0	·	·	·	18.5	·	·
CCOc1nc(NCCc2ccc(OC)c(OC)c2)nc(N2CCN(c3ccc(OC)cc3)CC2)n1	1.4	-6.3	-3.6	-0.7	-0.3	19.3	·	·
Cc1ccc(C2CCN(C(=O)Nc3ccccc3)C2)cc1 (stereo not given)	-7.5	-6.8	44.5	24.2	-1.9	-15.9	·	·
COC(=O)c1c(-c2ccsc2)sc2ccc(-c3cc(OC)c(OC)c(OC)c3)cc12	32.3	12.9	·	·	·	15.3	·	·
Cc1cnc(CNc2nc3cc(-c4ccccc4C)sc3c(=O)n2C)cn1	·	-15.0	·	·	·	-19.4	·	·
O=C(Nc1ccc(Cl)cc1)Nc1cccc(C(=O)O)c1	62.0*	-56.0	-42.8	-40.0	78.2*	11.4	88.9*	86.7*
CCOc1ccccc1NC1=C(Cl)C(=O)N(c2ccc(OC)cc2)C1=O	3.8	-10.9	-7.0	8.8	1.3	8.4	·	·
SMILES	LMP1 NFkB inh	TROY NFkB inh	HSF-1 act	HSF1 inhib	HSP90 refold inh	TWEAK Fn14 block	HSP90 inh confirm	luciferase ctr
Cc1cnc(NC(=O)c2ccc(OCC3CCCO3)cc2)s1 (stereo not given)	47.1*	43.3	22.5	-4.1	46.9*	84.7*	59.6*	51.3*
COc1cc(/C=c2\s/c(=C(/C#N)C(=O)N3CCCC3)n(-c3ccccc3)c2=O)ccc1O	-2.8	21.3	·	·	-0.1	16.6	·	·
CC(=O)NCCCNC(=S)NCCCN(Cc1ccc(Cl)cc1)c1ccc(Br)cn1	·	20.3	·	·	·	12.1	·	·
O=C(O)c1ccc(N/N=C/c2cn(Cc3ccccc3F)c3ccccc23)cc1	-19.2	31.4	-70.4	-63.6*	36.4*	32.7	38.5*	32.0*
Cc1oc(-c2ccc(-c3ccccc3)cc2)nc1CN(C)C1CCOC1 (stereo not given)	-26.7	-0.6	-15.0	3.1	74.7*	42.5	86.0*	-1.6
CC1(C(=O)N2CCN(Cc3ccccc3Cl)CC2)CC1(Cl)Cl (stereo not given)	-1.9	-44.0	6.7	10.7	19.1*	-10.3	-6.4	-16.0
CC1(C(=O)NCc2ccccc2Br)CCN1Cc1csc2ccccc12 (stereo not given)	·	21.9	·	·	·	12.9	·	·
Cc1c(/C(O)=C2\C(=O)C(=O)N(CCN(C)C)C2c2ccco2)cnn1-c1ccccc1 (stereo not given)	14.3	4.4	-50.3	-46.0	51.9*	42.1	21.1*	10.3*
O=C(Nc1ccc(Cl)cc1)Nc1ccccc1C(=O)O	19.2	46.6	54.0*	24.5	26.6*	48.8	45.5*	43.0*
CC1(C2CC(=O)c3c(O)ccc(O)c3C2)OCCO1 (stereo not given)	2.3	4.3	·	·	·	-14.7	·	·
C[C@H]1CN([C@@H](C)CO)C(=O)c2cc(Br)cnc2O[C@@H]1CN(C)C(=O)c1ccncc1	1.9	-8.0	·	·	·	18.9	·	·
N#CC1=C2C=CC=CN2CC1=O	-5.9	23.0	-36.1	-26.2	20.1*	9.2	3.7	-2.0
Cc1sc(NC(=O)CCl)c(C(=O)c2ccccc2)c1C	1.0	15.4	24.1	14.1	4.0	9.3	·	·
O=C(O)c1cc(N/N=C/C=C/c2ccccc2)ccc1Cl	-53.8	-44.8	9.8	5.2	27.2*	-17.0	36.7*	-7.6
Cc1ccc(N2Cc3ccccc3C2=O)cc1	13.5	-14.3	23.7	18.5	31.3*	53.4*	37.2*	27.8*
CCOC(=O)Cc1csc(NC(=S)NC(=O)c2ccc(C)cc2)n1	-2.9	26.3	-39.4	-39.1	36.0*	68.2*	40.5*	-13.8
Cc1ccc(C(=O)/C=C2\NCCNC2=O)cc1	9.5	-28.5	48.5	19.0	7.2	14.6	·	·
O=C(CCl)Nc1ccc(-c2ccccc2)cc1	10.7	-41.8	-47.6	?	3.5	32.1	·	·
CCc1ccc2[nH]c(=O)c(CN(Cc3ccco3)C(=S)NCC3CCCO3)cc2c1 (stereo not given)	-4.1	-15.7	49.5	19.5	-3.5	-0.4	·	·
CCn1c(C)cc(C(=O)COC(=O)c2cccnc2SC)c1C	-25.2	-11.6	·	·	·	0.3	·	·
